Screening data as filed in PubChem BioAssay.
DT40 TDP1 no CPT: qHTS for Inhibitors of human tyrosyl-DNA phosphodiesterase 1 (TDP1): qHTS in cells in absence of CPT | DT40 Tdp1-/- hTDP1 cells, no CPT, ATP luminescence, 48 h | Potency, µM (doses to about 46.2 µM), for the others: top-dose activity change, negative = growth inhibition, most hits filed as inhibitors | 420,000 tested, 15% active | AID 686978, 2013; further: potency means the concentration at half of the fitted maximal effect; on the % scale 0 is the no-effect control and ±100 the full control effect; nearly all actives have a fitted effect of over 55% in size
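Luminescent ATP content (CellTiter-Glo) served as the growth readout. Knockout chicken DT40 cells expressing human TDP1 were exposed to compounds without camptothecin for a minimum 48 hr at 37 °C.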
IL-1B inflam inh: inflammasome signaling inhibition, IL-1 beta readout; 360,000 tested, 4.7% active; activity change, % at 57.5 µM; THP-1 LPS/ATP IL-1B secretion, AlphaLISA, 16 h; stronger effect = lower value; in the data active means activity change below about -50%; inconclusive means mostly about -30% to -49%; further: on the % scale 0 is the no-effect control and ±100 the full control effect
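Secreted IL-1B measured by AlphaLISA bead assay after 16 h compound exposure of THP-1 cells; compounds (final up to 57.5 uM) added 1 h before LPS (250 ng/mL) and ATP (1.25 mM) stimulation; lower signal means less secretion.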
ClpP mod: qHTS Assay for Activators of ClpP; ATP-dependent Clp protease proteolytic subunit (Bacillus subtilis (strain 168)), P80244; purified B. subtilis ClpP, FRET peptide cleavage, 20 min; Potency, µM (titrated, usually from 57.5 µM), inactives show at the highest dose activity change, negative = active; 340,000 tested, 1.9% active; active means well fitted falling curve with a large enough effect; inconclusive means small, poorly fitted or top-dose-only effect; inactive means no such curve, though single readings can be large or run the other way; further: potency means the concentration at half of the fitted maximal effect; the source files actives as falling curves though it sought activators and does not explain the sign; nearly all actives have a fitted effect of over 65% in size
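ClpP 10 microg/mL final, pH 8 Tris/KCl buffer with BSA, glycerol, Tween-20; compound pinned in; FRET-FV substrate; RT 20 min; Ex320/Em430; ΔFRET vs ADEP 5.8 microM, DMSO, no enzyme.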
D3 ag: agonists of human D3 dopamine receptor; AID 652048; P35462; 410,000 tested, 0.58% active; max activation, %; D3R DiscoveRx beta-arrestin cells, luminescence, 90 min; in the data active means max activation above about 30%; further: 0% is about no effect
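Agonist-mode cell screen: cells plated at 1500/well and incubated overnight at 37 °C, then exposed to library compounds for 90 min at 37 °C. Detection reagent was added for 30–60 min at room temperature, and luminescence was read.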
D3 antag: antagonists of human D3 dopamine receptor; D3R cells, DiscoveRx beta-arrestin luminescence, antagonist mode; stronger effect = lower value; P35462; 360,000 tested, 2.5% active; max response, negative = inhibition, %; in the data active means max response below about -50%; inconclusive means no clear call, values can overlap the other calls; further: on the % scale 0 is the no-effect control and ±100 the full control effect
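Cells plated overnight at 1500 cells/well, then exposed to library compounds with dopamine controls for 90 minutes at 37 degrees C. DiscoveRx reagent added for 30–60 minutes at room temperature; luminescence read, quantitative HTS format.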
DT40 TDP1 CPT: DT40-hTDP1 cell growth loss with CPT; chicken DT40 Tdp1-/-;hTDP1 cells + 20 nM CPT, ATP luminescence, 48 h; Potency, µM (titrated, usually from 46.2 µM), for the others: at the highest dose activity change, negative = growth inhibition, most hits filed as inhibitors; 420,000 tested, 12% active; further: potency means the concentration at half of the fitted maximal effect; on the % scale 0 is the no-effect control and ±100 the full control effect; nearly all actives have a fitted effect of over 55% in size
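Chicken DT40 Tdp1-/- cells complemented with human TDP1, 400 cells/well, exposed to compounds plus 20 nM camptothecin for at least 48 h at 37 C; viability read as ATP content by CellTiter-Glo luminescence.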
Active calls of the source: *; ? = inconclusive; nt = not tested or not shown; [ ] = remark or other dose. Sampled rows, rich in hits. Any-hit rate of the full collection: about 21%. Unless noted, the call rests on the fitted dose curve; in most records, active means well fitted inhibition curve with a large enough effect; inconclusive means small, poorly fitted or top-dose-only effect; inactive means flat fitted curve, though single readings scatter.

SMILES	DT40 TDP1 no CPT	IL-1B inflam inh	ClpP mod	D3 ag	D3 antag	DT40 TDP1 CPT
FC(F)(F)c1nc(-c2cccnc2)ncc1-c1nnnn1-c1ccccc1	16µM*	-11	-3%	1	6	?
CCC(CC)c1nnc(NC(=O)CN2C(=O)NC3(CCCC3)C2=O)s1	-1%	0	-1%	2	4	-4%
COc1cc(C(=O)N/N=C2\CCS(=O)(=O)c3ccc(F)cc32)cc(OC)c1OC	?	9	-1%	-8	-18	-14%
Cc1c(NC(=O)c2ccc(Cl)cc2)cc(C(C)C)c(O)c1S(=O)(=O)c1ccccc1	?	nt	-1%	6	nt	?
CC(=O)N1CCCc2cc(S(=O)(=O)N3CCCC(C(=O)N4CCN(c5cc(C)ccc5C)CC4)C3)ccc21 (centres undefined)	6.5µM*	-78*	0%	3	78	6.5µM*
CCn1c2ccccc2c2cc(CN3CCN(C(=O)c4ccco4)CC3)ccc21	23µM*	-3	-16%	2	52	?
N#C/C(=C(/O)c1ccc([N+](=O)[O-])s1)c1nc2ccccc2[nH]1	1µM*	-17	0%	-5	-16	-87%
O=C(/C=C/c1ccccc1)Nc1cccc(C(=O)NCCCCc2ccccc2)c1	18µM*	22	-20%	18	42	?
O=[N+]([O-])c1ccc(/C=N/n2c(-c3cccnc3)n[nH]c2=S)cc1	-2%	-2	-3%	-15	-56*	-7%
CN(CCOC(=O)c1ccc2c(c1)OCCO2)Cc1ccccc1	-16%	-13	3%	0	-79*	-13%
O=C(CCc1ccccc1)Nc1ccc2c(c1)OCCO2	?	6	28µM*	1	-9	-4%
COc1ccc2nc(Nc3ccccc3OC)sc2c1	21µM*	-8	nt	2	-4	?
O=C(Nc1cccc(S(=O)(=O)N2CCCCC2)c1)C1CCN(C(=O)c2ccc(Cl)cc2)CC1	?	10	2%	3	-2	?
Cc1ccccc1NC(=S)NCCc1c[nH]c2ccccc12	?	-9	nt	1	-13	-13%
Cn1c(=O)c2c(nc(NCc3ccco3)n2CCc2ccccc2)n(C)c1=O	6.5µM*	-18	-1%	-7	-14	7.3µM*
O=C1CC(C(=O)N2CCCc3ccccc32)CN1c1ccc(Cl)cc1 (centres undefined)	?	-3	nt	-8	-22	-16%
COc1ccc(Cc2c(-c3ccc(C)cc3)nc3c(C)cc(Br)cn23)c(C)c1	?	39	-4%	7	14	?
COC(=O)c1ccc2c(c1)N(Cc1ccc(F)cc1)C(=O)c1ccccc1S2	-13%	nt	-1%	2	nt	0%
COC(=O)c1ccccc1C(=O)N1CCCC(CNC(=O)c2ccc(F)cc2)C1 (centres undefined)	-3%	16	nt	9	12	15%
COC(=O)c1ccccc1N/C=C/C(=O)c1ccc(Br)cc1	-6%	11	25µM*	-6	-8	10%
COc1cc(-c2nc(Cn3nnc(C(=O)Nc4cc(C)cc(C)c4)c3C)c(C)o2)cc(OC)c1OC	12µM*	nt	-11%	1	nt	?
N#C/C(=C\c1cc2c(cc1Br)OCO2)c1ccc(C(=O)O)cc1	13%	36	-1%	-4	-4	-9%
CC1(C)CC(=O)C2=C(C1)N(CCN1CCOCC1)C1=C(C(=O)CC(C)(C)C1)C2c1cccc(F)c1	-7%	-6	28µM*	-2	-9	-15%
CCOc1cc(NS(=O)(=O)c2ccccc2)c(OCC)cc1NC(=O)c1ccco1	26µM*	0	0%	0	-51*	?
O=S(=O)(Nc1nc2ccccc2nc1N1CCc2ccccc2C1)c1ccc(Br)cc1	18µM*	13	1%	13	20	?
SMILES	DT40 TDP1 no CPT	IL-1B inflam inh	ClpP mod	D3 ag	D3 antag	DT40 TDP1 CPT
CCN(CCC(=O)O)c1ccc(/C=C/c2ccnc3ccccc23)cc1	?	nt	-3%	nt	nt	2%
Cc1ccc(CNC(=O)CO/N=C/c2ccc(C(C)(C)C)cc2)cc1	?	-2	-2%	0	-28	?
Cc1cc2oc(=O)cc(CN3CCCCC3)c2cc1Cl	?	16	-3%	-21	0	?
C=C(C(=O)O)c1ccc2ccccc2c1	9%	nt	4%	nt	nt	14%
C=CC(=O)N1CCCC(Nc2nc(Nc3ccc(N(C)C(=O)CC)cc3C)nc3nc[nH]c23)C1 (centres undefined)	-12%	-4	0%	-2	-27	-13%
Cc1ccc(C)c(S(=O)(=O)N2CCN(CC(=O)Nc3sccc3C#N)CC2)c1	18µM*	-2	1%	-6	12	16µM*
COc1ccc2c(c1)CCC2=O	3%	nt	0%	nt	nt	12%
Cc1cccc(N=C2NC(=O)S/C2=C\c2ccco2)c1	?	-8	nt	-12	-18	?
CCn1c(NCc2ccco2)nc2c1c(=O)n(C)c(=O)n2C	12µM*	-4	0%	4	31	?
COC(=O)C1CN(C(=O)C(C)Oc2ccc(F)cc2)c2ccccc2O1 (centres undefined)	2%	24	-1%	8	5	5%
Oc1ccccc1-c1nc2cnccn2c1Nc1ccc(Cl)cc1	?	nt	-4%	7	nt	?
C[n+]1cccc(C(=O)Nc2ccccc2)c1	20%	22	-1%	1	-11	-3%
CC[C@@]1(C(=O)OC)N[C@H](CN(C)S(=O)(=O)c2ccc(-c3ccccc3)cc2)[C@@H]2C(=O)N(C)C(=O)[C@@H]21	?	-3	2%	9	42	?
